# Screens as filed in PubChem BioAssay.
# Compounds with a hit are over-represented: about 2.8% of the library has one in this group of screens.
# HepG2 tox: qHTS for Inhibitors of TGF-b: Cytotox Counterscreen. HepG2 CAGA-GFP viability, ATP luminescence, 18 h. Potency, µM (highest dose often 46.1 µM), for the others: at the highest dose activity change, negative = cytotoxicity, hits mostly cytotoxic. 410,000 compounds, 0.76% hits; note: potency is the fitted concentration of half-maximal effect
#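 HepG2 CAGA-GFP cells (1000/well, DMEM with 1% FBS) received compound, then TGF-beta at 500 pg/mL final, and were incubated 18 hours at 37 degrees C. Viability was read by CellTiter-Glo luminescence. Media-only wells were set as complete cell-killing and DMSO as no toxicity.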
# Six1-Eya2 inh: qHTS Assay for Inhibitors of the Six1/Eya2 Interaction | Homeobox protein SIX1 (Homo sapiens) + Protein phosphatase EYA2 (Homo sapiens), … | AlphaScreen GST-Six1/His-Eya2 binding, biochemical; active compounds read low | activity change, % (concentration not given with the values) | 360,000 compounds, 0.56% hits; in the data active = activity change below about -65%; inconclusive = mostly about -30% to -63%; note: % is set by controls: 0 for no effect and ±100 for the full control effect
# Target sequence (O00167 whole entry, looked up): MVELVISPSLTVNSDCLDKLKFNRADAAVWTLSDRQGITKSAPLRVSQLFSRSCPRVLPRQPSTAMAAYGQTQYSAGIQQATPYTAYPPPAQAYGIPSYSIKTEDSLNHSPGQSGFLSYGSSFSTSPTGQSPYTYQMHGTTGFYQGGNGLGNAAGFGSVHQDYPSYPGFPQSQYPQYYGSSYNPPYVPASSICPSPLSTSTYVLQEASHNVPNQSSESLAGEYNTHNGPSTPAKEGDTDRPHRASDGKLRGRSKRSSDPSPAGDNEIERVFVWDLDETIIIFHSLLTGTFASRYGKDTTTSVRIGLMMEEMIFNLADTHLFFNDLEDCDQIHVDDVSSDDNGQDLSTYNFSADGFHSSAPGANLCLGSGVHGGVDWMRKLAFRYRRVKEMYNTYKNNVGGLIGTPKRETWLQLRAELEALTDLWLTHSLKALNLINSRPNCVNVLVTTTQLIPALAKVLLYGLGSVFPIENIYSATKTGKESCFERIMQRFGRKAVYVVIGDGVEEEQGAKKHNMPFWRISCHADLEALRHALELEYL
# Target sequence (Q15475 whole entry, looked up): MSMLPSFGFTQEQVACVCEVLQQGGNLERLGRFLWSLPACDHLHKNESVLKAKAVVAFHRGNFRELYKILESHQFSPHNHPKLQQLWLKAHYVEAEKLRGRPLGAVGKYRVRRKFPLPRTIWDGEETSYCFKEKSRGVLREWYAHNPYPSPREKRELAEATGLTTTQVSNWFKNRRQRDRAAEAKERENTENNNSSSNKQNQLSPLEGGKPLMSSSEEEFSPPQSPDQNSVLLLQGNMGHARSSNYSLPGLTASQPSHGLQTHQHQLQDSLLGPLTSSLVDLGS
#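 Compounds are tested against tagged Six1 and Eya2 proteins bridged by glutathione donor and nickel acceptor beads; after a one-hour incubation at 37 °C without light, AlphaScreen emission is recorded.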
# ATXN2 expr inh: Primary qHTS for Inhibitors of ATXN expression; HEK-293 ATXN2-luciferase reporter, luminescence, 24 h; Potency, µM (series often up to 57 µM), without a hit: top-dose activity change, negative = inhibition, usual class: inhibitors; 360,000 compounds, 0.72% hits; AID 1745845, 2022; note: potency is the fitted concentration of half-maximal effect; % is set by controls: 0 for no effect and ±100 for the full control effect; nearly all actives have a fitted effect of over 55% in size
#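 ATXN2-luciferase reporter cells (luciferase flanked by upstream and downstream ATXN2 gene portions) were treated 24 h at 37 °C with compounds at up to 57 uM. SteadyGlo luminescence gave expression; GF-AFC fluorescence gave viability.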
# CtBP-E1A blk: qHTS Assay for Inhibitors of the CtBP/E1A Interaction; CtBP / adenovirus E1A interaction (AlphaScreen); AlphaScreen GST-E1A/His-CtBP binding, 1536-well; active compounds read low; activity change, % (test concentration not listed); 340,000 compounds, 0.49% hits; in the data active = activity change below about -65%; inconclusive = mostly about -30% to -63%; note: % is set by controls: 0 for no effect and ±100 for the full control effect
#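 AlphaScreen with 125 nM GST-E1A and 125 nM His-CtBP (5X stocks) in Tris pH 8.0, 300 mM NaCl, BSA, Tween 20, TCEP. Compounds preincubated 2 h at 37 deg C, then glutathione donor/nickel acceptor beads added for 1 h at 37 deg C in dark.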
# TGFb inhibitor: qHTS for Inhibitors of TGF-b | HepG2 CAGA-GFP TGF-b/SMAD3 reporter, GFP fluorescence, 18 h; TGF-beta stimulated, 500 pg/mL final | Potency, µM (series often up to 46.1 µM), inactives show top-dose activity, negative = inhibition, actives largely listed as inhibitors | AID 588855, 2011 | 410,000 compounds, 1.2% hits; note: potency is the fitted concentration of half-maximal effect; % is set by controls: 0 for no effect and ±100 for the full control effect; nearly all actives have a fitted effect of over 65% in size
#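 Read-out: total well GFP (ex488/em500-530) summed from mean per-cell fluorescence. Cells: HEPG2 CAGA-GFP, 1% FBS DMEM, 18 h at 37 degrees C with 500 pg/mL final TGF-beta. Unstimulated wells served as the full-inhibition control; stimulated DMSO wells = 0%.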
# ATXN viability: Viability Counterscreen for Primary qHTS for Inhibitors of ATXN expression; S2 cells (HEK-293 line with an ATXN2-luciferase reporter) viability, CellTiter-Fluor protease fluorescence, 24 h; Potency, µM (doses to about 56.7 µM), usual class: cytotoxic; 400,000 compounds, 0.49% hits; AID 651635, 2014; note: potency is the fitted concentration of half-maximal effect; nearly all actives have a fitted effect of over 40% in size
# An asterisk follows results filed as active; i = inactive; ? = inconclusive; . = no result given; ! = a repeat was not active; [ ] = dose if it differs, or a comment. Unless noted, calls come from the whole dose curve; as a rule, active = well fitted curve in the direction sought with a large enough effect; inconclusive = small, poorly fitted or top-dose-only effect, or another doubt; inactive = no such curve, though single readings can be large; an effect the other way counts as inactive or inconclusive.
SMILES,HepG2 tox,Six1-Eya2 inh,ATXN2 expr inh,CtBP-E1A blk,TGFb inhibitor,ATXN viability
Oc1ccccc1/C=N/Nc1nn[nH]n1,-2%,-91*,.,.,-14%,i
COc1ccccc1-c1cc2c(c(OC)c1)OCCN(C(=O)Cn1nc(-c3ccccc3)c3ccccc3c1=O)C2,.,.,.,.,.,i
COc1ccccc1-c1nnc(SCC(=O)Nc2c(Cl)cccc2Cl)o1,-13%,-3,9%,-3,25%,i
Cc1cc(Nc2nnnn2-c2ccccc2)n(-c2ccc(Cl)cc2)n1,2.8µM*,-1,-10%,-7,13µM*,i
O=C(C=Cc1ccccc1O)c1ccccc1O,22µM*,8,-24%,1,?,?
CSc1ccc(NC(=O)C2(C)CCN2C(=O)c2ccccc2CCc2ccccc2)cc1 (stereo not drawn),5%,-21,-11%,-18,8%,i
Cc1cccc(Cn2c(SCc3ccc(C(=O)NCCc4ccccc4)cc3)nc3ccncc32)c1,-52%,.,-29%,.,7.9µM*,?
N#CCCn1cc(/C=C2\NC(=S)N(c3ccccc3)C2=O)c(-c2ccc(-c3ccccc3)cc2)n1,-4%,-12,?,0,10µM*,?
COc1cc(CCc2ccccc2)c(C(=O)O)c(O)c1C/C=C(/C)CCC=C(C)C,14µM*,-5,0%,0,13µM*,i
COC(=O)C1=C(C)N(Cc2ccccc2)C(=NCCc2ccccn2)N[C@H]1c1cccc(C(F)(F)F)c1,-83%,-11,35µM*,-4,?,?
COc1cc([N+](=O)[O-])cc(/C=N/NC(=O)c2cccnc2)c1O,-33%,-90*,.,-92*,-25%,i
COc1ccc(/C=C/C(=O)Nc2ccc3nc4n(c(=O)c3c2)CCCC4)cc1,-7%,-12,?,-4,1%,?
COc1ccccc1CCNc1ncnc2sc(C(=O)N3CCCC3)c(C)c12,.,.,.,.,.,i
COc1ccc(NC(=O)c2nn(C)c3c2CSc2ccc(C)cc2-3)cc1OC,11µM*,.,-34%,.,-27%,i
CCOc1ccc(NC(=S)N=Nc2c(O)[nH]c3ccccc23)cc1,8.9µM*,?,-32%,?,7.9µM*,?
COc1ccc(-c2nc(N=Nc3ccc(O)cc3)n[nH]2)cc1,3%,-2,-8%,-5,-11%,8.9µM*
CC(C)c1ccc(S(=O)(=O)c2cnc(SCC(=O)Nc3cccc(C(F)(F)F)c3)nc2N)cc1,-48%,.,?,.,?,i
COc1cccc(C2CC(=O)Nc3cc4c(cc32)CCC4)c1 (stereo not drawn),-18%,-7,.,.,-25%,?
Nc1ccc(N2CCN(CCCCN3C(=O)C4CCCN4C3=O)CC2)cc1 (stereo not drawn),-4%,-5,-16%,-4,0%,18µM*
COc1cc(/C=N/NC(N)=S)ccc1OC(=O)c1ccc(C)cc1,-16%,-13,-9%,-7,-4%,i
COc1ccc(C(=O)Nc2nc3ccccc3[nH]2)cc1S(=O)(=O)N1CCCC1,-9%,?,-2%,-70*,-4%,i
O=C(NCCc1cccs1)C1CC(c2cccc(F)c2)=NO1 (stereo not drawn),-15%,4,6%,-3,-5%,i
O=S(=O)(Nc1cccc2cccnc12)c1ccccc1Br,-40%,.,.,.,6.3µM*,.
COCc1ccc(CN2CCOc3ccc(C4=CCCCC4)cc3C2)o1,.,.,.,.,.,i
Cc1cc(=O)c2c(O)c3c(O)cc(=O)c4c3c3c(cc(O)c1c23)C(C)(C)C=4O,.,.,27µM*!,.,.,i
SMILES,HepG2 tox,Six1-Eya2 inh,ATXN2 expr inh,CtBP-E1A blk,TGFb inhibitor,ATXN viability
CCn1c(-c2ccccc2F)nc2cc(NC(C)=O)cc(C(=O)N3CCNC(=O)C3CC(=O)OC)c21 (stereo not drawn),.,.,.,.,.,i
COc1ccc(OCC(=O)N2CCN(c3cccc(Cl)c3)CC2)cc1,-14%,-1,-4%,-2,-27%,i
COC(=O)C[C@H]1C[C@@H]2c3cc(NC(=O)NC4CCCC4)ccc3O[C@@H]2[C@@H](CO)O1,6%,-2,-4%,1,10%,i
O=C(NNc1ccccn1)C(=O)NNS(=O)(=O)c1ccc(F)cc1,-26%,-90*,-22%[11.3 µM],-92*,-20%,i
OC(CNCc1ccco1)COc1ccccc1 (stereo not drawn),-56%,-1,3%,-3,10%,i
CCS(=O)(=O)c1oc(-c2ccc(F)cc2)nc1S(=O)(=O)c1ccccc1,2.5µM*,.,.,.,.,.
O=S(=O)(Nc1ccc(-c2ccc(NS(=O)(=O)c3ccccc3)cc2)cc1)c1ccccc1,-32%,-6,-4%,-10,?,i
Cc1ccc(Cn2ccc(NC(=O)c3noc4c3CCc3ccccc3-4)n2)cc1,4%,10,-3%,10,0%,i
Cc1cc(C)n2c(Nc3ccc4c(c3)OCCO4)c(-c3ccccn3)nc2n1,.,-89*,-7%,?,.,i
CCn1c2c(c(=N)c3c1CCC3)CCC2,12%,-3,-23%[11.3 µM],8,-5%,i
O=C(N/N=C/c1c[nH]c2ccccc12)c1cccc([N+](=O)[O-])c1,28%,-16,7%,-30,27%,i
Cc1[nH]n(-c2ccc([N+](=O)[O-])cc2)c(=O)c1/C=N/N1CCOCC1,1.4µM*,-3,-8%,12,2%,i
Cc1nnc(SCC(=O)Nc2ccc(Br)cc2)[nH]c1=O,-6%,.,-8%,.,5%,i
COc1ccc(CC(=O)Nc2sc3c(c2C(=O)Nc2cccc(Cl)c2)CCCCC3)cc1,18µM*,.,?,.,?,.
CCOc1ccc(-c2cc(C(=O)NCCCn3ccnc3)c3cc(Br)ccc3n2)cc1,-92%,-28,-18%,-8,14µM*,?
COc1cc(SC#N)ccc1N=Cc1c(C)[nH]n(-c2ccc(C)c(C)c2)c1=O,8.9µM*,-66*,11µM*,?,?,13µM*
CC(C)(C)c1ccc(C2NC(=O)c3n[nH]c(-c4cccs4)c32)cc1 (stereo not drawn),11µM*,.,.,.,?,.
CC(=O)Nc1cc(NC(C)=O)cc(-c2nc3ccccc3[nH]2)c1,13µM*!,-2,?,0,7.1µM*!,32µM*!
COC(=O)c1ccc(C(=O)NCC2Cc3cccc(-c4ccc(C(=O)OC)cn4)c3O2)cc1 (stereo not drawn),.,.,.,.,.,i
